{
  "source": "PubChem BioAssay (NCI)",
  "note": "About 83,000 compounds went through this panel and 20% of them were active in at least one assay; those are over-represented in the sample as a whole.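 Results are percent growth after 48 hours of single-concentration exposure. 100 means growth as in untreated cells, lower positive values show inhibition; negative values down to -100 show cell death.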 Values without a mark were called inactive. Active and inactive are the calls of the source.",
  "data": [
    {"system": "COLO 205 colon", "experiment": "NCI-60 one-dose screen, 48 h (100 = growth as untreated, 0 = no growth, -100 = all killed)", "conditions": "10 µM unless noted", "method": "Cells are grown in 96 well plates and exposed to the test compound for 48 hours. Compounds are tested at a single concentration, which is 10^-5 M for most compounds. The reported endpoint is percent growth (GI% or GIPRCNT), where numbers from 0 - 100% represent growth inhibition, and numbers from -100% - 0 represent cell death. For example, a value of 40 represents 60% growth inhibition. A value of 0 means no net growth occurred over the course of the experiment. A value of -40 indicates 40% of cells at the beginning of the experiment died by the end of the experiment. A value of -100 means all cells are dead at the end of the experiment.\nNCI-60 Human Tumor Cell Lines Screen was performed using the standard one-dose NCI protocol, which is described in more detail at https://dtp.cancer.gov/discovery_development/nci-60/default.htm.\nCompounds with GIPRCNT values below 10 were considered active. Activity score was based on GIPRCNT using the following formula: […]\nScore is 0 for GIPRCNT values of 100 or above, 50 for GIPRCNT values of 0, and 100 for GIPRCNT values of -100.", "values": [
      {"smiles": "Nc1cc2c(cc1N)-c1cc(N)c(N)cc1C2", "growth": "116%"},
      {"smiles": "NS(=O)(=O)c1ccc(CN2C(=O)c3cccc4cccc(c34)C2=O)cc1", "growth": "99.4%"},
      {"smiles": "COc1cccc(-c2nc3sccn3c2-c2ccnc(NCCCNS(=O)(=O)c3ccc(F)cc3)n2)c1", "growth": "17.1%"},
      {"smiles": "COc1ccc(-c2nc3sccn3c2-c2ccnc(NCCCNS(=O)(=O)c3ccc4ccccc4c3)n2)cc1", "growth": "57.6%"},
      {"smiles": "COc1ccc(-c2nc3sccn3c2-c2ccnc(NCCCNS(=O)(=O)c3ccc(F)cc3)n2)cc1", "growth": "1.87% (active)"},
      {"smiles": "CCOC(=O)CC(C#N)(CC(=O)OCC)C(=O)OCC", "growth": "116%"},
      {"smiles": "COc1ccc(-c2nc3sccn3c2-c2ccnc(NCCCNS(=O)(=O)c3ccc(C)cc3)n2)cc1", "growth": "11.5%"},
      {"smiles": "COc1ccc([N+](=O)[O-])c(/C=C/C(=O)c2ccccn2)c1", "growth": "89.1%"},
      {"smiles": "COc1cc(-c2cc(/C=C3\\CCCCC3=O)[nH]n2)cc(OC)c1OC", "growth": "108%"},
      {"smiles": "c1cc(-c2ccc3c(c2)OCO3)n2nccc2n1", "growth": "113%"},
      {"smiles": "CCn1cc(C(=O)O)c(=O)c2cc(F)c(N3CCN(S(=O)(=O)c4ccc(OC)c(OC)c4)CC3)cc21", "growth": "99.3%"},
      {"smiles": "NC(=O)NNC(=O)c1ccccc1", "growth": "118%"},
      {"smiles": "O=C(O)c1cn(C2CC2)c2cc(N3CCN(S(=O)(=O)c4ccc(Cl)c(Cl)c4)CC3)c(F)cc2c1=O", "growth": "-68.4% (active)"},
      {"smiles": "COc1cc(Cn2c(-c3nonc3N)nc3ccccc32)ccc1C", "growth": "-9.7% (active)"},
      {"smiles": "Cn1c(=O)c2c(nc3n2CCN(CCc2ccc(OCCN4CCOCC4)cc2)C3)n(C)c1=O", "growth": "115%"},
      {"smiles": "CCn1cc(C(=O)O)c(=O)c2cc(F)c(N3CCN(S(=O)(=O)c4cccc5ccccc45)CC3)cc21", "growth": "-87.6% (active)"},
      {"smiles": "COc1cc(NC(=O)c2cc3ccccc3nc2Nc2ccc(F)cc2)cc(OC)c1OC", "growth": "38%"},
      {"smiles": "COc1ccc(/C=C/c2nc(N3CCOCC3)c3nc(Cl)c(Cl)cc3n2)cc1OC", "growth": "105%"},
      {"smiles": "COc1cccc(/C=C2\\SC(N3CCN(c4ccccn4)CC3)=NC2=O)c1", "growth": "119%"},
      {"smiles": "COc1cc(CNC(=O)CSc2nc3ccccc3c(=O)n2Cc2cc(OC)c(OC)c(OC)c2)cc(OC)c1OC", "growth": "105%"},
      {"smiles": "COc1cccc(-c2nc3sccn3c2-c2ccnc(NCCNS(=O)(=O)c3ccccc3)n2)c1", "growth": "34.1%"},
      {"smiles": "COc1cccc2nc(Nc3ccc(NC(=O)c4ccc5ncccc5c4)cc3)ccc12", "growth": "103%"},
      {"smiles": "CCc1c(C(=O)Nc2ccc3ccccc3c2)[nH]c(C)c1C(C)=O", "growth": "111%"},
      {"smiles": "O=[N+]([O-])c1cc(S(=O)(=O)OCC2CO2)ccc1Cl", "note": "(stereo not given)", "growth": "117%"},
      {"smiles": "c1ccc([P+](CCC[P+](c2ccccc2)(c2ccccc2)c2ccccc2)(c2ccccc2)c2ccccc2)cc1", "growth": "45.4%"},
      {"smiles": "O=C(Nc1ccc(I)cc1)c1cc([N+](=O)[O-])ccc1O", "growth": "37.1%"},
      {"smiles": "N#CC1=C(N)OC2=C(C(=O)CCC2)C1c1ccco1", "note": "(stereo not given)", "growth": "110%"},
      {"smiles": "Cc1sc2nc(CSc3nnc(-c4ccco4)o3)[nH]c(=O)c2c1C", "growth": "109%"},
      {"smiles": "COc1cc2nc(SCc3cc(OC)c(OC)c(OC)c3)n(Cc3ccccc3)c(=O)c2cc1OC", "growth": "7.38% (active)"},
      {"smiles": "CC(Br)C(O)c1cc2c(cc1Br)OCO2", "note": "(stereo not given)", "growth": "120%"},
      {"smiles": "NC(N)=NC(N)=Nc1ccccc1-c1ccccc1", "growth": "125%"},
      {"smiles": "CCN(C(=O)c1cc2ccccc2[nH]1)[C@H]1CCC[C@@H](NCc2ccc(OC)cc2)C1", "growth": "87.6%"},
      {"smiles": "COc1ccc2c(c1)C(=O)/C(=C/c1ccc(O)cc1)O2", "growth": "24.8%"},
      {"smiles": "CCSc1nnc(NC(=O)Cc2ccc(Cl)cc2)s1", "growth": "108%"},
      {"smiles": "CCCCNc1nnc(-c2cc(-c3cc4ccccc4o3)nn2-c2ccccc2)o1", "growth": "105%"},
      {"smiles": "COc1ccc(/C=C/C(=O)c2cc(OC)c(OC)c(OC)c2)cc1OCc1cn(Cc2ccc(F)cc2)nn1", "growth": "66.4%"},
      {"smiles": "NS(=O)(=O)c1ccc(NCC(=O)Nc2ccc(-c3nc4ccccc4s3)cc2)cc1", "growth": "98.5%"},
      {"smiles": "CN(C)c1ccc(C2CC(c3ccccc3)=NN2/C=C2\\SC(=O)NC2=O)cc1", "note": "(stereo not given)", "growth": "110%"},
      {"smiles": "COc1cccc2cc(-c3cc4ccccc4[nH]3)/c(=N/C(=S)Nc3ccccc3)oc12", "growth": "98.1%"},
      {"smiles": "CCCCCC(=O)OCc1ccccc1", "growth": "106%"}
    ]}
  ]
}
